PubChem BioAssay (NCI)
The panel holds about 83,000 compounds, 20% with a hit somewhere; the sample as a whole holds those more often.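 For each line, cells grew in 96-well plates with the test compound present at a single concentration for 48 hours.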 A number with no mark means an inactive call. Activity calls are given as the source filed them. How the source made its calls: active means growth percent below 10; inactive means the rest.

What was measured:
Assay in all cases: NCI-60 one-dose screen, 48 h (100 = growth as untreated, 0 = no growth, -100 = all killed)
Settings in all cases: 10 µM
[1] = tested on: DU-145 prostate
[2] = tested on: K-562 leukemia
[3] = tested on: MALME-3M melanoma
[4] = tested on: MDA-MB-231 breast
[5] = tested on: RXF 393 renal
[6] = tested on: SF-268 CNS
[7] = tested on: SF-295 CNS
[8] = tested on: SF-539 CNS
[9] = tested on: UACC-257 melanoma
[10] = tested on: M14 melanoma
[11] = tested on: HCT-15 colon
[12] = tested on: HT29 colon
[13] = tested on: SNB-75 CNS
[14] = tested on: SNB-19 CNS
[15] = tested on: U251 CNS
[16] = tested on: PC-3 prostate
[17] = tested on: SK-MEL-5 melanoma
[18] = tested on: UACC-62 melanoma
[19] = tested on: LOX IMVI melanoma
[20] = tested on: SK-MEL-28 melanoma

SMILES | growth [1] | growth [2] | growth [3] | growth [4] | growth [5] | growth [6] | growth [7] | growth [8] | growth [9] | growth [10] | growth [11] | growth [12] | growth [13] | growth [14] | growth [15] | growth [16] | growth [17] | growth [18] | growth [19] | growth [20]
C1CN(CC2CCC(CN3CCOCC3)O2)CCO1 (stereo not drawn) | 111% | 63.1% | -4.36% (active) | 118% | 112% | 104% | 99.7% | 98% | 103% | 95.9% | 101% | 102% | 96.5% | 105% | 108% | 105% | 105% | 106% | 93.2% | 105%
COc1cccc(N=Nc2cccc(OC)c2)c1 | 112% | 87.8% | 101% | 84% | 91.2% | 103% | 92.8% | 95.4% | 90.9% | 90.7% | 91.1% | 94.9% | 102% | 97% | 79.4% | 67.7% | 99.1% | – | 96.7% | 99.6%
NS(=O)(=O)c1ccc(Br)cc1 | 114% | 109% | 103% | 99.3% | 113% | 98.3% | 88.3% | 96.3% | 88.2% | 86.3% | 94.8% | 91.8% | 93.2% | 96.9% | 102% | 75.6% | 104% | – | 98.5% | 104%
Cc1cccc(N=Cc2ccccc2O)c1C | 126% | 98.3% | 91.7% | 102% | 110% | 116% | 106% | 102% | 94.6% | 105% | 108% | 97.7% | 97.3% | 90.5% | – | 94.6% | 103% | 95.2% | – | –
CC(C)(C)OC(=O)CN1CCc2c(sc3ncnc(N/N=C/c4cccc5ccccc45)c23)C1 | 66.4% | 6.22% (active) | 72.2% | 39.9% | 55.9% | 60.2% | 51.5% | 24.3% | 38.8% | 42.7% | 16.7% | 45% | 46% | 53.7% | 45.7% | 31.9% | 11.1% | 6.64% (active) | 26.2% | 50.1%
O=C(CC(CC(=O)c1ccccc1)c1ccccc1O)c1ccccc1 | 103% | 89.4% | 91.8% | 90.4% | 107% | 89.8% | 99.9% | 99.1% | 98.4% | 92.8% | 96.5% | 90.3% | 89.1% | 91.2% | 92% | 81% | 88.6% | 81.5% | 93.5% | 101%
CNS(=O)(=O)Oc1ccc(-c2sc3cc(OS(=O)(=O)NC)ccc3c2C(=O)c2ccc(OCCN3CCCCC3)cc2)cc1 | 98.2% | 9.88% (active) | 57.7% | 79.1% | 38.8% | 87.9% | 89.3% | 65% | 70% | 65.7% | 35.2% | 31.1% | 69.3% | 82.7% | 66.9% | 42.4% | 49.7% | 74.7% | 32.8% | 79.2%
CC(=O)[C@H]1CC[C@]2(C)[C@@H]1CC[C@@H]1[C@@]3(C)CC(CCC#N)(CCC#N)C(=O)C(C)(C)[C@@H]3CC[C@]12C | 108% | 110% | 105% | 105% | 90.6% | 98.9% | 98.2% | 101% | 107% | 95.9% | 100% | 98.8% | 84.5% | 93.7% | 102% | 93.8% | 86.6% | 82.4% | 94.1% | 93.9%
CN(C)c1ccc(/C=N/NC(=O)c2cccc3ccccc23)c(Cl)c1 | 17.1% | 11.6% | 53.4% | 67.7% | 7.47% (active) | 59% | 19.1% | 19.9% | 35.8% | 27.6% | 27.9% | 12.9% | 20.3% | 52.6% | 23.9% | 20.3% | 24.3% | 46.4% | 37.9% | 42%
O=C1/C(=C/c2ccc3c(c2)OCO3)SC(=S)N1C1c2ccccc2Oc2ccccc21 | 99.7% | 99.5% | 80.1% | 96% | 103% | 98.1% | 97.8% | 94.3% | 112% | 93.5% | 93% | 117% | 89.2% | 96.8% | 113% | 93.1% | 97.2% | – | 89.1% | –
COc1ccc2cc(-c3nc4ccccc4s3)c(Cl)nc2c1OC | 113% | 92.3% | 109% | 87.3% | 104% | 93.3% | 108% | 99% | 109% | 102% | 97% | 104% | 82.1% | 93.9% | 107% | 92.6% | 92.9% | 91.1% | 90.6% | 107%
COc1ccc(-c2cc(-c3ccc(Cl)cc3)nc(SCCCC(=O)NO)n2)cc1OC | 14.2% | 3.01% (active) | 6.86% (active) | 6.55% (active) | -38.2% (active) | 8.6% (active) | -32.6% (active) | -35.7% (active) | 16.1% | -40.2% (active) | -4% (active) | 6.66% (active) | 2.56% (active) | 14.8% | 12.4% | -5.41% (active) | -55.9% (active) | -60.1% (active) | -64.8% (active) | 20.5%
Cc1ccc(Cl)cc1NC(=O)CCl | 99.8% | 39% | 82.1% | 98.5% | 91.8% | 79.3% | 104% | 102% | 85.8% | 62.7% | 67.2% | 82.9% | 85.6% | 82.2% | 67.5% | 81.2% | 58.1% | 66.3% | 42.2% | 98.5%
Cc1ccc(NCCN(C)CC(C)O)c2c(=O)c3ccccc3sc12 (stereo not drawn) | 47.4% | 0.188% (active) | 34.6% | 36.9% | 24.8% | 56.6% | 53.3% | 53.2% | 45.9% | -49% (active) | 32.7% | 7.09% (active) | 57% | 54.5% | 31.9% | 41% | 58.1% | -2.71% (active) | 12.6% | 57%
CCOC(=O)c1cc(C(=O)c2cc(OC)c(OC)c(OC)c2)n2c1ccc1c3cccnc3ccc12 | 89.3% | 12.9% | 79.3% | 69.5% | 66.8% | 69.9% | 63.4% | 55.5% | 73.4% | 31.6% | 41.4% | 19.5% | 64.7% | 71.9% | 51% | 63.9% | 34.1% | 57.5% | 46.9% | 80.2%
